Assay results taken from the supplement of paper PMC7156485.
± gives the standard deviation of the averaged measurements.

How the values were obtained:
Conditions in all cases: concentration: 10 µM; 24 h
HCC1569 [1] = assay: cell number relative to DMSO (% of DMSO); higher = more cells (less growth inhibition / toxicity)
How it was run: (§1)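 H1.0 nuclear intensity or cell number is expressed as percent of the plate control, with the median of replicates taken. HCC1569 and TDF cells were treated with compounds at 10 µM for 24 h at 37 °C, in triplicate, then fixed and immunostained for H1.0 with DAPI as a nuclear stain. HCC1569 values were smoothed to correct for positional effects.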

TDF [2] = assay: as above
How it was run: as §1

TDF [3] = assay: H1.0 immunofluorescence intensity relative to DMSO (% of DMSO); higher = stronger H1.0 induction, active = 120 or more
How it was run: as §1

HCC1569 [4] = assay: H1.0 immunofluorescence intensity relative to DMSO (% of DMSO); higher = stronger H1.0 induction, active = 140 or more
How it was run: as §1
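Throughout, for H1.0 immunofluorescence intensity relative to DMSO: TDF is a line of transformed human dermal fibroblasts of mesenchymal origin.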
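Throughout, for cell number relative to DMSO: TDF denotes transformed human dermal fibroblasts of mesenchymal origin.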

SMILES | cell number (HCC1569 [1]) | cell number (TDF [2]) | H1.0 immunofluorescence intensity (TDF [3]) | H1.0 immunofluorescence intensity (HCC1569 [4])
CS(=O)(=O)c1ccc(C(O)C(COC(=O)CN)NC(=O)C(Cl)Cl)cc1 (stereo not drawn) [Thiamphenicol glycinate] | 105 | 96.1 | 98.4 (inactive) | 106 (inactive)
CCOC(=O)[C@H](Cc1ccc([N+](=O)[O-])cc1)NC(=O)c1ccccc1 [ethyl (2S)-2-(benzoylamino)-3-(4-nitrophenyl)propanoate] | 101 | 98.3 | 93.8 (inactive) | 95 (inactive)
CCCCCCCCCCCC=CC(C)(C)C=CCCCC(=O)O [7,7-Dimethyleicosadienoic acid] | 105 ± 6.3 | 99.5 ± 3.4 | 99 (inactive) | 95.5 (inactive)
CN(C)CCCN1c2ccccc2CCc2ccccc21.Cl [Imipramine.HCl] | 100 | 97.4 | 95.2 (inactive) | 100 (inactive)
CCCCCCCCCCCCCCCCCCCCC(=O)O [Heneicosanoic acid] | 102 | 95.5 | 98.5 (inactive) | 103 (inactive)
O=C(Nc1cccc(Nc2cc(Nc3cccc(C(F)(F)F)c3)ncn2)c1)C1CC1 [EGFR Inhibitor] | 54.7 | 8.22 | 178 (active) | 186 (active)
Cl.O=c1cc(N2CCOCC2)oc2c(-c3ccccc3)cccc12 [LY-294,002 hydrochloride] | 82 | 90.9 | 82.5 (inactive) | 131 (inactive)
CCOC(=O)C1=CC2(CC)CCCN3CCc4c(n1c1ccccc41)C32 (stereo not drawn) [Vinpocetine] | 101 ± 3 | 106 ± 5.3 | 93.2 (inactive) | 98.8 (inactive)
C[C@@H](O)[C@H]1C(=O)N2C(C(=O)O)=C(SCCN=CN)C[C@H]12.O | 101 | 104 | 99.9 (inactive) | 93.3 (inactive)
CC(N)(Cc1ccc(O)c(O)c1)C(=O)O [L-alpha-Methyl DOPA] | 96.4 | 98.5 | 91.3 (inactive) | 86.8 (inactive)
CCCCCCC=CCCCCCCCCC(=O)O [10(E)-Heptadecenoic acid] | 97.6 | 95.4 | 98.4 (inactive) | 98.8 (inactive)
Cl.O.O.c1ccc2c(c1)CN1CCCC1=N2 [Desoxypeganine] | 101 | 109 | 89.6 (inactive) | 86.8 (inactive)
CC(C)CCCC(C)C1CCC2C3CCC4=CC(N=O)CCC4(C)C3CCC12C [(20S)-cholest-4-en-3-one oxime] | 99.4 | 110 | 90.2 (inactive) | 101 (inactive)
NCCC(O)(P(=O)([O-])O)P(=O)([O-])O.O.O.O.O.O.[Na+].[Na+] [Pamidronate.2Na.5H2O] | 101 | 96.8 | 95 (inactive) | 107 (inactive)
[N-]=[N+]=Nc1ccc(C(=O)CSCC(NC(=O)CCC(N)C(=O)O)C(=O)NCC(=O)O)cc1 (stereo not drawn) [S-(p-Azidophenacyl)glutathione] | 103 | 105 | 95.5 (inactive) | 79.9 (inactive)
COc1cc2ncnc(Nc3ccc(Oc4ccccc4)cc3)c2cc1OC [Src Kinase Inhibitor I] | 88.6 | 94.7 | 106 (inactive) | 147 (active)
Cc1[nH]c2ccccc2c1CCNC(=O)c1cccs1 [N-[2-(2-methyl-1H-indol-3-yl)ethyl]-2-thiophenecarboxamide] | 102 | 95.5 | 97.1 (inactive) | 92.8 (inactive)
COc1ccc(C(=O)NCc2ccc(OCCN(C)C)cc2)cc1OC [Itopride] | 101 | 104 | 92 (inactive) | 118 (inactive)
COC(=O)Nc1nc2ccc(S(=O)c3ccccc3)cc2[nH]1 (stereo not drawn) [Oxfendazole] | 100 | 68.2 | 108 (inactive) | 124 (inactive)
NCCCC(=O)O | 109 | 106 | 108 (inactive) | 96.5 (inactive)
O=c1onc2cnc3ccccc3n12 | 101 | 97.5 | 103 (inactive) | 106 (inactive)
N#CC(=Cc1ccc(O)c(O)c1)C(=O)Nc1ccccc1 [Tyrphostin AG 494] | 87.1 | 94.9 | 88 (inactive) | 108 (inactive)
COc1cc(C(O)CO)ccc1OS(=O)(=O)[O-].[K+] (stereo not drawn) [MHPG sulfate potassium] | 102 | 105 | 89.9 (inactive) | 121 (inactive)
CCCN(CCC)CC1CCCCN1CCNC(=O)N1c2ccccc2C(=O)Nc2cccnc21 (stereo not drawn) | 98.5 | 112 | 87.8 (inactive) | 100 (inactive)

SMILES | cell number (HCC1569 [1]) | cell number (TDF [2]) | H1.0 immunofluorescence intensity (TDF [3]) | H1.0 immunofluorescence intensity (HCC1569 [4])
O=C(Nc1ccc(Cl)cc1)c1ccccc1NCc1ccncc1 [VEGF Receptor Tyrosine Kinase Inhibitor II] | 106 | 96.3 | 96.5 (inactive) | 98.1 (inactive)
Cc1ccccc1C(OCCN(C)C)c1ccccc1.O=C(O)CC(O)(CC(=O)O)C(=O)O (stereo not drawn) [Orphenadrine citrate] | 111 | 113 | 91.6 (inactive) | 96.1 (inactive)
COC1=C(OC)C(=O)c2ccccc2C1=O [2,3-Dimethoxy-1,4-naphthoquinone] | 74.6 | 36.2 | 114 (inactive) | 128 (inactive)
CCCCCCCCCCCCCC=CC(O)C(CO)NC(=O)CCCCCCC (stereo not drawn) [C8 Ceramide] | 102 | 99.5 | 101 (inactive) | 99.8 (inactive)
Cc1cnc(NC(=O)C2=C(O)c3ccccc3S(=O)(=O)N2C)s1 [Meloxicam] | 103 | 105 | 96.1 (inactive) | 104 (inactive)
Nc1[nH]nc2nnc(-c3c(-c4ccccc4)nn4ccccc34)cc12 | 94.2 | 100 | 89.2 (inactive) | 117 (inactive)
CNCCC(Oc1ccccc1OC)c1ccccc1.Cl (stereo not drawn) [Nisoxetine hydrochloride] | 98.6 | 111 | 99.4 (inactive) | 101 (inactive)
CC1=NN(c2ccc(C(=O)O)cc2)C(=O)/C1=C\c1ccc(-c2cc(C)c(C)cc2[N+](=O)[O-])o1 | 89.5 | 87.2 | 84.9 (inactive) | 108 (inactive)
Cc1[nH]c2ccccc2c1CC(=O)N[C@@H](Cc1ccccc1)C(=O)N(C)c1ccccc1 | 100 | 109 | 88.8 (inactive) | 119 (inactive)
COc1cc2nc(N3CCN(C(=O)C4=CC5C=CC4CC5)CC3)nc(N)c2cc1OC (stereo not drawn) [Prazobind] | 101 | 102 | 95.3 (inactive) | 93.2 (inactive)
CCCc1nn(C)c2c(=O)nc(-c3cc(S(=O)(=O)N4CCN(C)CC4)ccc3OCC)[nH]c12 [Sildenafil] | 101 | 94 | 95.1 (inactive) | 103 (inactive)
CN(C)CCOc1ccc(C(=C(CCCl)c2ccccc2)c2ccccc2)cc1 [Toremifene] | 97.2 | 104 | 102 (inactive) | 122 (inactive)
NC1CCCCC1N.O=C([O-])C(=O)[O-].[Pt+2] (stereo not drawn) [Oxaliplatin] | 87.5 ± 5.5 | 87.2 ± 18 | 97.9 (inactive) | 121 (inactive)
CC12CCC3c4ccc(O)cc4CCC3C1CCC2O (stereo not drawn) [Estradiol] | 94.6 | 93.8 | 97.6 (inactive) | 121 (inactive)
COc1cc2ncnc(Nc3ccc(O)c(Br)c3)c2cc1OC [JAK3 Inhibitor II] | 88.7 | 115 | 83.8 (inactive) | 127 (inactive)
O=C1CCN(c2ccccc2)N1 [Phenidone] | 106 | 97.6 | 92.2 (inactive) | 98.8 (inactive)
COc1cc2ncnc(Nc3ccc(NC(=O)c4ccccc4)cc3)c2cc1OC [Aurora Kinase Inhibitor II] | 77.8 | 54.8 | 111 (inactive) | 133 (inactive)
CC(O)C1C(=O)N2C(C(=O)O)=C(SCCN=CN)CC12 (stereo not drawn) [Imipenem] | 111 | 109 | 97.1 (inactive) | 102 (inactive)
CCCCCC=CCC=CCC=CCCCCCCC(=O)O [Dihomo-γ-linolenic acid] | 99.6 | 98.6 | 96.3 (inactive) | 97.7 (inactive)
CON=C(C(=O)NC1C(=O)N2C(C(=O)O)=C(COC(C)=O)CSC12)c1csc(N)n1 (stereo not drawn) [Cefotaxime Acid] | 107 | 99.1 | 96.3 (inactive) | 103 (inactive)
Cc1ccc2c(c1)C(N1CCN(C)CC1)=Nc1cccnc1N2 | 103 | 102 | 89.8 (inactive) | 99 (inactive)
CC(C)C(CO)Nc1nc(Nc2cccc(Cl)c2)c2ncn(C(C)C)c2n1 (stereo not drawn) | 65.5 | 60.6 | 120 (inactive) | 174 (active)
CCCn1c(=O)c2[nH]c(-c3ccc(OCC(=O)NCCN)cc3)nc2n(CCC)c1=O [Xanthine amine congener] | 97.6 | 104 | 98 (inactive) | 110 (inactive)
